# PubChem BioAssay
# Where “and” joins values, the source holds several entries; their conditions need not be identical. Equal values may be shown once. Records with an inconclusive call do not appear. For part of these data: Potency and affinity values are given separately. Calls of active or inactive are those of the source. Rule as the data show it, unless noted: active = inhibition above about 80%; inactive = the rest.
# Columns and labels:
# [1] = molecular target: ATP-dependent translocase ABCB1 (Homo sapiens) (UniProt P08183); experiment: P-glycoprotein substrate transport blockade – cell-based (AID 377; in the data active = fluorescence slope change above about 50%); details: MDR1-expressing cells, fluorescent substrate accumulation slope; stronger effect = higher value; concentration not given here
# [2] = antimalarial activity against Dd2 strain (AID 2302;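 active = growth inhibition above 50% at the single 2 µM test dose, taken to imply half-maximal potency below 2 µM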;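 also: 0% = DMSO untreated growth and 100% = chloroquine plus artemisinin killed control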); details: P. falciparum Dd2 in RBCs, LDH growth readout, 72 h; at 2 µM; stronger effect = higher value
# [3] = human hepatoma cell viability loss – ATP luminescence, cytotoxicity control for P. falciparum antimalarial project, primary screen (AID 2303;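 active = inhibition above 50%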;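 also: 0% = DMSO wells and 100% = digitonin-killed cells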); details: HepG2 viability, 24-48 h, at 10 µM, stronger effect = higher value
# [4] = molecular target: L-lactate dehydrogenase (Plasmodium falciparum (isolate CDC / Honduras)) (UniProt Q27743); experiment: PfLDH activity inhibition – cell lysate, 3D7 strain, counter-screen for P. falciparum growth inhibition project (AID 2304; call rule not given here;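 also: 0% = vehicle and 100% = reference inhibitor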); details: P. falciparum 3D7 crude extract, LDH APAD/NBT absorbance; at 2 µM; stronger effect = higher value
# [5] = inhibition of 3D7 malaria parasite growth – strain 3D7 (AID 2306; call rule not given here;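 also: 0% = DMSO wells and 100% = chloroquine plus artemisinin control wells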); details: P. falciparum 3D7 erythrocytic growth, LDH absorbance, 72 h; at 2 µM; stronger effect = higher value
# [6] = compounds altering circadian rhythm period length – cell-based, LOPAC library, luminescence reporter (AID 2774; call rule not given here;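 also: values are relative to mean of DMSO wells on each plate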); details: circadian reporter cells, at 7 µM, actives lie on both sides
# [7] = compounds altering viability of human ES cells (AID 493140; call rule not given here;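 also: cells exposed to compounds for four days before counting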); details: human embryonic stem cell survival screen; stronger effect = higher value
# [8] = P. berghei load reduction in hepatocytes – cell-based, HepG2, luciferase luminescence, HepG2 viability, primary screen (AID 624349; in the data active = parasite load remaining mostly below about 12%, no sharp cut-off; inactive = mostly above about 10%;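 also: 100% = mean of DMSO negative control wells on the same plate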); details: P. berghei liver stage in HepG2, luciferase luminescence, concentration not given here; parasite load remaining: stronger effect = lower value; viability: measured here: HepG2 viability without parasites
# [9] = system: Hepatitis C virus NS3 helicase; experiment: blockers of NS3h binding to ssDNA – biochemical, fluorescence polarization, LOPAC1280 library, primary screen (AID 687035; in the data active = inhibition above about 37%); details: Purified HCV NS3 helicase, Cy5-dT15 ssDNA binding fluorescence polarization; stronger effect = higher value; concentration not given here
# [10] = compounds altering Cy5-DNA-NS3h complex signal – biochemical, LOPAC1280, artefact control for HCV NS3 helicase inhibitor project (AID 687037; call rule not given here); details: Cy5-DNA-NS3h complex fluorescence interference counterscreen
# [11] = molecular target: Calcium-dependent protein kinase 1 (Plasmodium falciparum (isolate 3D7)) (UniProt P62344); experiment: PfCDPK1 kinase inhibitors, biochemical, TCAMS library (AID 1159585; cut-off not given, nearly all actives have IC50 up to about 0.98 µM;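 also: inhibitors leave more ATP so luminescence rises with inhibition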); details: recombinant PfCDPK1, Kinase-Glo ATP depletion luminescence
# [12] = molecular target: Plasmodium falciparum protein kinase 6 (PK6, PF3D7_1337100) (UniProt Q8IDW1); experiment: PfPK6 kinase inhibitors, biochemical, TCAMS library (AID 1159586; call rule not given here); details: recombinant PfPK6, Kinase-Glo ATP depletion luminescence
# [13] = molecular target: Protein kinase 7 (PK7), Plasmodium falciparum 3D7 (PF3D7_0213400) (UniProt Q7YTF7); experiment: inhibition of Plasmodium PK7 catalytic activity – biochemical, TCAMS antimalarial set, Kinase-Glo luminescence (AID 1159587; call rule not given here); details: recombinant PfPK7, Kinase-Glo ATP depletion luminescence
# [14] = molecular target: Calcium-dependent protein kinase 4 (Plasmodium falciparum (isolate 3D7)) (UniProt Q8IBS5); experiment: PfCDPK4 kinase inhibitors, biochemical, TCAMS library (AID 1159588; cut-off not given, nearly all actives have IC50 up to about 0.91 µM); details: recombinant PfCDPK4, Kinase-Glo ATP depletion luminescence
# [15] = system: Aerobactin synthetase IucA (Klebsiella pneumoniae, hypervirulent); experiment: biochemical IucA inhibition screen of LOPAC library by absorbance (AID 1346212; call rule not given here;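 also: 100% = no compound wells and 0% = no enzyme wells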); details: IucA enzyme assay, absorbance (OD) readout; stronger effect = lower value;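 tested at 8 µM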
# [16] = viability loss with induced miR-34 in A549 – imaging, A549 dox-inducible miR-34, nuclei and caspase counts, primary screen (AID 1347080;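 active = compounds whose cell count with miR-34 switched on is under 0.7 times the count with it off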); details: A549 miR-34 inducible, Hoechst nuclei count, 48 h
# [17] = blockers of cellular phospholipid synthesis – cell-based, LOPAC library, screen 4, primary screen (AID 1347384; call rule not given here); details: animal cells, phospholipid biosynthesis inhibition screen; at 10 µM
# [18] = galactose survival enhancers in mitochondrial complex I cybrids – cell-based, galactose medium, ATP luminescence, primary screen (AID 1645843;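 active = z-score of at least 1.8 in each of two replicates, scored against plate mean and spread of sample wells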;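 also: positive z means more ATP and so rescue of galactose-driven cybrid death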); details: complex I mutant cybrid cells, 72 h, stronger effect = higher value
# [19] = growth inhibition, single agent or in combination, cell-based, chromothripsis tumors, cisplatin or BGB combos (AID 1671449); details: LFS_MB_P medulloblastoma cells;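 also: cells exposed for 96 hours; 0% = vehicle DMSO and 100% = killing by high DMSO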
# [20] = growth inhibition, single agent and combos, cell-based, chromothripsis tumors, cisplatin or BGB combos (AID 1671450); details: HDN33 neuroblastoma cells, stronger effect = higher value;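 also: cells exposed to compound for four days; 0% = vehicle DMSO and 100% = cell killing by high DMSO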
# [21] = growth inhibition, single agents and combos, ICB984, cell-based, cisplatin or BGB combos, synergistic combos for chromothripsis tumors (AID 1671451; call rule not given here;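 also: cells exposed for 96 hours before readout; 0% = vehicle DMSO and 100% = killing by high DMSO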); details: ICB984 medulloblastoma cells, drug combinations, stronger effect = higher value
# [22] = growth inhibition, single agents and combos, LFS_MB_1R, cell-based, cisplatin or BGB combos, synergistic combos for chromothripsis tumors (AID 1671452); details: LFS_MB_1R medulloblastoma cells, stronger effect = higher value;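 also: cells exposed for 96 hours before readout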
# [23] = growth inhibition, single agents and combos, HTB85, cell-based, BGB or cisplatin IC20 combos, synergistic combos for chromothripsis tumors (AID 1671453); details: HTB85 osteosarcoma cells, drug combinations, stronger effect = higher value;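 also: cells exposed for 96 hours before readout; 0% = vehicle DMSO and 100% = high DMSO killing control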
# [24] = growth inhibition, single agents and combos, CRL2098, cell-based, BGB or cisplatin IC20 combos, synergistic combos for chromothripsis tumors (AID 1671454); details: CRL2098 osteosarcoma cells, drug combinations, stronger effect = higher value;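 also: cells exposed for 96 h before readout; 0% = vehicle DMSO and 100% = killing by high DMSO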
# [25] = growth inhibition, single agents and combos, HD-MB03, cell-based, BGB or cisplatin IC20 combos, synergistic combos for chromothripsis tumors (AID 1671455; in the data active = inhibition above about 83%;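 also: 0% = vehicle DMSO and 100% = high DMSO as cytotoxic control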); details: HD-MB03 medulloblastoma cells, stronger effect = higher value
# [26] = growth inhibition, single agents and combos, UWB1.289, cell-based, BGB or cisplatin combos, synergistic combos for chromothripsis tumors (AID 1671456); details: UWB1.289 ovarian carcinoma cells, stronger effect = higher value;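 also: cells exposed to compound for four days; 0% = vehicle DMSO and 100% = killing by high DMSO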
# [27] = growth inhibition, single agents and combos, LFS_MB_2R, cell-based, cisplatin combos, synergistic combos for chromothripsis tumors (AID 1671457); details: LFS_MB_2R medulloblastoma cells, stronger effect = higher value;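 also: cells exposed to compound for four days before readout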
# [28] = growth inhibition, MDA-MB-436, cell-based, BGB or cisplatin combos, synergistic combos for chromothripsis tumors (AID 1671458; call rule not given here;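 also: cells exposed for 96 hours; 0% = vehicle DMSO and 100% = killing by high DMSO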); details: MDA-MB-436 breast carcinoma growth inhibition, drug combinations, stronger effect = higher value
# [29] = UWB1.289_BRCA1 ovarian cancer growth, cell-based, BGB or cisplatin combinations (AID 1671459); details: UWB1.289 BRCA1 ovarian carcinoma, drug combinations, stronger effect = higher value
# [30] = drug combination toxicity in non-malignant astrocytes – cell-based, BGB or cisplatin IC20 combos, cytotoxicity control for chromothriptic childhood tumor combination screen (AID 1671460); details: Human astrocytes, viability inhibition, drug combinations, at 0.5 µM, stronger effect = higher value;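 also: cells exposed to compounds for 96 hours before viability readout; 0% = vehicle and 100% = killing control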
# [31] = BT084 cell growth, single and combined drugs, ICGC_MB145, cisplatin and BGB IC40 combos (AID 1671461); details: BT084 medulloblastoma cells, drug combinations, stronger effect = higher value;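 also: cells exposed to drugs for 96 hours; 0% = vehicle DMSO and 100% = high DMSO full killing control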
# [32] = RCMB18 cell growth, single agent and combined, cisplatin and BGB IC40 combos (AID 1671462); details: RCMB18 medulloblastoma cells, stronger effect = higher value;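 also: cells exposed to compound for four days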
# [33] = CRL1545 cell growth, single agent and combined, cisplatin and BGB IC20 combos (AID 1671464); details: CRL1545 osteosarcoma cells, stronger effect = higher value;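 also: cells exposed to compound for 96 hours before readout; 0% = vehicle DMSO and 100% = high DMSO killing control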
# [34] = measured here: combination with BGB IC40, at 0.05 µM
# [35] = measured here: with BGB IC20 combination, at 0.5 µM
# [36] = measured here: with cisplatin IC20 combination, at 0.5 µM
# [37] = measured here: combination with cisplatin, at 0.5 µM
# [38] = measured here: combination with cisplatin, at 5 µM
# Chain of L-lactate dehydrogenase (Plasmodium falciparum (isolate CDC / Honduras)) (Q27743 whole entry, looked up): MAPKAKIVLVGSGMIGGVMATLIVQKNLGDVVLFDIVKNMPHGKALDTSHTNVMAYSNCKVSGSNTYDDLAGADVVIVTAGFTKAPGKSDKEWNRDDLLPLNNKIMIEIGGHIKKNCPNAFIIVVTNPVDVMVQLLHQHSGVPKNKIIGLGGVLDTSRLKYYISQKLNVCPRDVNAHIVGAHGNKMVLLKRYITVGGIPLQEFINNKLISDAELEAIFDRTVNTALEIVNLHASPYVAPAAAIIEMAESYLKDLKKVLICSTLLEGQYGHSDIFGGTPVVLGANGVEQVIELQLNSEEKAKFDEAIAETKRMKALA
# Chain of Calcium-dependent protein kinase 1 (Plasmodium falciparum (isolate 3D7)) (P62344 whole entry, looked up): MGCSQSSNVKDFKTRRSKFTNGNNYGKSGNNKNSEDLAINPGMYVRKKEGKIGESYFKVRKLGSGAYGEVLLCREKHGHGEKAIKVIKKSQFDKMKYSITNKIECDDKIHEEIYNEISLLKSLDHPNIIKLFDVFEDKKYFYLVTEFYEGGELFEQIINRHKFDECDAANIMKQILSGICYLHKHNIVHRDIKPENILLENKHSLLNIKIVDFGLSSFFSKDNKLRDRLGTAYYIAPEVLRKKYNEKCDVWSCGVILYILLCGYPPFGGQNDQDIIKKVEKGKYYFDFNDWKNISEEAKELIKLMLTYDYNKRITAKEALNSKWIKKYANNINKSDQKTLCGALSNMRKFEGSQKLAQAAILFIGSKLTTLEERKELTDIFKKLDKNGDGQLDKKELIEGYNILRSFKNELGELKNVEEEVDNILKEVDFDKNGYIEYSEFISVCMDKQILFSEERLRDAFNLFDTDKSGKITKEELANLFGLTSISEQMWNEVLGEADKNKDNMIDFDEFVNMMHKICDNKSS
# Chain of Plasmodium falciparum protein kinase 6 (PK6, PF3D7_1337100) (Q8IDW1 1-305): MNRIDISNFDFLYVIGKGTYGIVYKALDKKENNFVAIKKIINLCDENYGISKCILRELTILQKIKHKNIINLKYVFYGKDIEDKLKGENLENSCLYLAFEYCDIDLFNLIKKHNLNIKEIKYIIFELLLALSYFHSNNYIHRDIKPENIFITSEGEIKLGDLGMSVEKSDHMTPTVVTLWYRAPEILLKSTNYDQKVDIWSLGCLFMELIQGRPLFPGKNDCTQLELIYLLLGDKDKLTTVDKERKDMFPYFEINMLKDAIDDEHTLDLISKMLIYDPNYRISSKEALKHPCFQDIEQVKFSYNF
# Chain of Protein kinase 7 (PK7), Plasmodium falciparum 3D7 (PF3D7_0213400) (Q7YTF7 1-343): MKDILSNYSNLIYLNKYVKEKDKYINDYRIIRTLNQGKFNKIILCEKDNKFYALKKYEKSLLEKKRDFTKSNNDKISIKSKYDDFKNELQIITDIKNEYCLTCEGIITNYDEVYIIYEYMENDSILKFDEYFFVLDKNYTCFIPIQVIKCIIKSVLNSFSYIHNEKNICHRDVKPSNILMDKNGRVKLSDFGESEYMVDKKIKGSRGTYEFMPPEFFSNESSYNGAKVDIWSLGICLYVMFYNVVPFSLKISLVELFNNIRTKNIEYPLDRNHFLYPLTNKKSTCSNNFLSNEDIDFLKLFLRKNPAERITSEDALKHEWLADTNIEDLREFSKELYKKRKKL
# Chain of ATP-dependent translocase ABCB1 (Homo sapiens) (P08183 whole entry, looked up): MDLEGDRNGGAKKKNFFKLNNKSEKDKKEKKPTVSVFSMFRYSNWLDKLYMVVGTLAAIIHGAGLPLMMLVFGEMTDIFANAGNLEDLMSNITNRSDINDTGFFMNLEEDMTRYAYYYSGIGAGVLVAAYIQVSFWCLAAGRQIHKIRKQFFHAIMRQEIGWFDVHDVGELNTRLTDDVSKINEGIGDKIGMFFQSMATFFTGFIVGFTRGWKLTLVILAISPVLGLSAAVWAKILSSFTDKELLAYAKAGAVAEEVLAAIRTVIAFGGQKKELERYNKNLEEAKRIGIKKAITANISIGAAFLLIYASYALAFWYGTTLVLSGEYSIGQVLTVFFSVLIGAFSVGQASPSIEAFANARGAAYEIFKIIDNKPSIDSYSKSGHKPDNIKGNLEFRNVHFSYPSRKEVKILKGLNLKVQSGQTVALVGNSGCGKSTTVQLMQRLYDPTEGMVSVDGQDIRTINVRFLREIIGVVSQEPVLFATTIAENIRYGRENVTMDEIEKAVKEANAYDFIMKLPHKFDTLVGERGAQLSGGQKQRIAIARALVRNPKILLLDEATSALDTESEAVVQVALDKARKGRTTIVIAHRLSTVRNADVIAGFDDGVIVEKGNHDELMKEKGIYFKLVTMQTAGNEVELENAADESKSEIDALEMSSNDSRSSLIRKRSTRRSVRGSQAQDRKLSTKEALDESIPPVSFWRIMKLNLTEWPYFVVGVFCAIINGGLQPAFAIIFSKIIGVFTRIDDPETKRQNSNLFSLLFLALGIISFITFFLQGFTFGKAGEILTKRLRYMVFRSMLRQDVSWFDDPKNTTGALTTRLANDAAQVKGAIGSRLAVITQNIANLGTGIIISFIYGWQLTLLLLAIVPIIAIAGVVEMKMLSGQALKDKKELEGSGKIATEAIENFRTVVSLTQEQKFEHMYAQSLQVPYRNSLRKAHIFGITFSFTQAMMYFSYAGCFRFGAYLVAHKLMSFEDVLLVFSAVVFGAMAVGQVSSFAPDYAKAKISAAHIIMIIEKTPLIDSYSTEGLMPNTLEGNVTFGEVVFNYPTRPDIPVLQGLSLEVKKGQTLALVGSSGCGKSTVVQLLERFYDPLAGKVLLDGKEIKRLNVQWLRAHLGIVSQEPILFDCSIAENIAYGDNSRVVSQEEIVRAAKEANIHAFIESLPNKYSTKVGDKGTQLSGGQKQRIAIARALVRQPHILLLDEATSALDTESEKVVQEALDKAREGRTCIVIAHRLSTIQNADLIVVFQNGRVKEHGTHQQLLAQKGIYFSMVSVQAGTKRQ
# Chain of Calcium-dependent protein kinase 4 (Plasmodium falciparum (isolate 3D7)) (Q8IBS5 whole entry, looked up): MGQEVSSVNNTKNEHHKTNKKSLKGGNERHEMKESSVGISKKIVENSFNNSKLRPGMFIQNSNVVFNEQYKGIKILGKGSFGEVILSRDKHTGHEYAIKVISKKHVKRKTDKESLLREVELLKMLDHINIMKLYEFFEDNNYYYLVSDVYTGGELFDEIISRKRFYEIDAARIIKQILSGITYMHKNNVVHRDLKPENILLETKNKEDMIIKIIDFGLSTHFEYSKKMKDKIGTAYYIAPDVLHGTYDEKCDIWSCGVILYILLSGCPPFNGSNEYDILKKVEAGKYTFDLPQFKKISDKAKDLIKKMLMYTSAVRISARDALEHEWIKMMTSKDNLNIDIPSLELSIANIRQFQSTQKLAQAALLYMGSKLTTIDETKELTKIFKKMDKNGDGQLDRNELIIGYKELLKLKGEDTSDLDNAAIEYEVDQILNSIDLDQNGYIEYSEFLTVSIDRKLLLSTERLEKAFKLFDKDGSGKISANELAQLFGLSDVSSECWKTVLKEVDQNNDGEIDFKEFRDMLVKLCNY
compound,measurement,setting,value
Cc1c2ccncc2c(C)c2c1[nH]c1ccccc12,fluorescence slope change,[1],77.1% (active)
same,growth inhibition,[2],97% (active)
same,inhibition,[3],38% (inactive)
same,inhibition,[4],2% (inactive)
same,growth inhibition,[5],95% (active)
same,period change,[6],0.09 h (inactive)
same,survival,[7],10.4 (inactive)
same,parasite load remaining,[8],62% (inactive) and 52.8% (inactive)
same,viability,[8],85.3% and 75.8%
same,inhibition,[9],-3% (inactive)
same,fluorescence ratio (interference),[10],1 (inactive)
same,outcome,[11],inactive
same,outcome,[12],inactive
same,outcome,[13],inactive
same,outcome,[14],inactive
same,remaining activity,[15],81.7% (inactive)
same,fold change,[16]; stronger effect = lower value,1.32 (inactive) and 0.785 (inactive)
same,fold change,[16]; measured here: relative caspase fold change +Dox/-Dox,1.54 and 1.45
same,cell count,"[16]; measured here: total cells with miR-34 induction, stronger effect = lower value",324 and 1410
same,cell count,[16]; measured here: total cells without miR-34 induction,246 and 1800
same,outcome,[17],inactive
same,z-score,[18],-0.975 (inactive)
same,inhibition,"[19]; at 0.5 µM, stronger effect = higher value",-2.79% (inactive)
same,inhibition,"[19]; measured here: combination with BGB IC20, at 0.005 µM",-42.2%
same,inhibition,"[19]; measured here: combination with BGB IC40, at 0.005 µM",16.3%
same,inhibition,[19]; [34],-3.69%
same,inhibition,"[19]; measured here: combination with cisplatin, at 0.5 µM, stronger effect = higher value",-10.1%
same,inhibition,"[19]; measured here: combination with cisplatin, at 5 µM, stronger effect = higher value",97%
same,inhibition,"[20]; BGB combo, at 5 µM",71.9%
same,inhibition,[20]; at 0.5 µM,19.9% (inactive)
same,inhibition,"[20]; cisplatin combo, at 5 µM",81.9%
same,inhibition,[20]; [35],6.43%
same,inhibition,[20]; [36],19.1%
same,inhibition,"[20]; single agent, at 5 µM",86.5%
same,inhibition,"[21]; BGB IC20 combo, at 0.005 µM",64.1%
same,inhibition,"[21]; BGB IC40 combo, at 0.005 µM",71.1%
same,inhibition,"[21]; BGB IC40 combo, at 0.05 µM",99.2%
same,inhibition,[21]; at 0.5 µM,-7.09% (inactive)
same,inhibition,"[21]; cisplatin combo, at 0.05 µM",99.7%
same,inhibition,"[21]; cisplatin combo, at 0.5 µM",-15.1%
same,inhibition,"[21]; cisplatin combo, at 5 µM",2.54%
same,inhibition,"[21]; measured here: 5 uM single agent, at 5 µM",-6.79%
same,inhibition,[22]; at 0.5 µM,52.5% (inactive)
same,inhibition,[22]; [34],-15.3%
same,inhibition,[22]; [37],90.8%
same,inhibition,[22]; [38],99.2%
same,inhibition,[23]; at 0.5 µM,-6.03% (inactive)
same,inhibition,"[23]; measured here: with BGB IC20, at 0.5 µM",-6.83%
same,inhibition,"[23]; measured here: with BGB IC20, at 5 µM",36.4%
same,inhibition,"[23]; measured here: with cisplatin IC20, at 0.5 µM",-14.1%
same,inhibition,"[23]; measured here: with cisplatin IC20, at 5 µM",40.2%
same,inhibition,"[23]; single agent, at 5 µM",51.7%
same,inhibition,[24]; at 0.5 µM,-3.13% (inactive)
same,inhibition,"[24]; measured here: combination with BGB at IC20, at 0.5 µM",-26.6%
same,inhibition,"[24]; measured here: combination with cisplatin at IC20, at 0.5 µM",16.5%
same,inhibition,[25]; at 0.5 µM,21.3% (inactive)
same,inhibition,"[25]; measured here: combo with BGB at IC20, at 0.5 µM",32.4%
same,inhibition,"[25]; measured here: combo with cisplatin at IC20, at 0.5 µM",9.33%
same,inhibition,[26]; at 0.5 µM,18% (inactive)
same,inhibition,"[26]; measured here: inhibition with BGB combination, at 0.05 µM",-8.89%
same,inhibition,"[26]; measured here: inhibition with cisplatin combination, at 0.05 µM",-1.5%
same,inhibition,[27]; at 0.5 µM,-5.42% (inactive)
same,inhibition,[27]; [37],15.1%
same,inhibition,[27]; [38],95.3%
same,inhibition,[28]; at 0.5 µM,-9.97% (inactive)
same,inhibition,"[28]; measured here: BGB combination, at 0.5 µM",-20.5%
same,inhibition,"[28]; measured here: BGB combination, at 5 µM",24.1%
same,inhibition,"[28]; measured here: cisplatin combination, at 0.5 µM",-26.7%
same,inhibition,"[28]; measured here: cisplatin combination, at 5 µM",24.1%
same,inhibition,"[29]; BGB combination, concentration series, at 5 µM",104%
same,inhibition,[29]; at 0.5 µM,21.4% (inactive)
same,inhibition,"[29]; cisplatin combination, concentration series, at 5 µM",113%
same,inhibition,[30],13.8% (inactive)
same,inhibition,[30]; measured here: combo with BGB IC20,4.66%
same,inhibition,[30]; measured here: combo with cisplatin IC20,-5.08%
same,inhibition,[31]; at 0.5 µM,48.9% (inactive)
same,inhibition,"[31]; cisplatin combination, at 0.5 µM",60.2%
same,inhibition,"[31]; cisplatin combination, at 5 µM",49.9%
same,inhibition,"[31]; measured here: BGB IC40 combination 0.05 uM, at 0.05 µM",16.8%
same,inhibition,"[31]; single agent, at 5 µM",44.6%
same,inhibition,[32]; at 0.5 µM,14.6% (inactive)
same,inhibition,"[32]; cisplatin combo, at 5 µM",91.5%
same,inhibition,"[32]; measured here: BGB IC40 combination, at 0.05 µM",1.25%
same,inhibition,[32]; [37],-51.3%
same,inhibition,"[32]; single agent, at 5 µM",70.8%
same,inhibition,[33]; at 0.5 µM,-40.6% (inactive)
same,inhibition,[33]; [35],-33.3%
same,inhibition,[33]; [36],-46.6%
same,inhibition,"[33]; single agent, at 0.05 µM",-12.4%
same,inhibition,"[33]; single agent, at 5 µM",68.6%
